According to PubChem BioAssay AID612 (The Scripps Research Institute Molecular Screening Center, 2007):
Hit rate of the full screen: of about 62,000 compounds, about 420 (0.68%) were called active. For the sample, actives were picked, then their nearest neighbours and some compounds at random. Unmarked numbers belong to inactive results.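 The calls were made as follows: active = inhibition above the mean of all tested compounds plus 3 SD (cut at about 43% in these data); inactive = the rest.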

Each compound was assayed against 5-hydroxytryptamine receptor 1A (Homo sapiens) (UniProt P08908) (assay: human 5-HT1a receptor antagonists, primary screen, cell-based, CHO, Ga15 NFAT-bla reporter (AID 612;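 also: receptor stimulated by 5-CT agonist at 100 nM near EC80; beta-lactamase reporter measured by ratiometric fluorescence of a cleavable substrate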)). Conditions: CHO 5-HT1a Ga15 NFAT-bla reporter, antagonist mode; at 10 µM; stronger effect = higher value.
5-hydroxytryptamine receptor 1A (Homo sapiens), sequence (P08908 whole entry, looked up): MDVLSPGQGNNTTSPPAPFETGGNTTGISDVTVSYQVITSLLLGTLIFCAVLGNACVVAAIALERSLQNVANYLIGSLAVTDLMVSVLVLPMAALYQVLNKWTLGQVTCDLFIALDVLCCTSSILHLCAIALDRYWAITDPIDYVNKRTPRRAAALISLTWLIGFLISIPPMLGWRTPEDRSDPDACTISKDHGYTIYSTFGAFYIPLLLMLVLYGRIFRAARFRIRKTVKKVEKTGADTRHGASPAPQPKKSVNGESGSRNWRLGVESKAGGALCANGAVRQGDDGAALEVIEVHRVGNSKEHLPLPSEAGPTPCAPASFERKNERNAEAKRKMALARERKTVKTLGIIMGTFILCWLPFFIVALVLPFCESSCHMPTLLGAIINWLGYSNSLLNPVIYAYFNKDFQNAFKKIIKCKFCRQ
In the case of `COc1ccc(C)c(Cn2c(-c3nonc3N)nc3ccccc32)c1`, the inhibition is reported as 38.7%. `CC1=C(C(=O)OC2CCCCC2)C(c2cccnc2)n2ncnc2N1` (centres undefined) showed an inhibition of -5%. Compound `COc1ccc2c(c1)CCc1c(C(=O)N3CCc4ccccc4C3)noc1-2` has an inhibition of -3.2%. With `CN1C(=O)CC(N2CCN(c3ccccn3)CC2)C1=O` (centres undefined) the inhibition was -2.2%. `O=C(O)CC(Cn1cnnn1)c1ccccc1` (centres undefined) was tested, and the inhibition was 0.4%. `Cc1noc(C)c1S(=O)(=O)NCCc1ccc(S(N)(=O)=O)cc1` showed an inhibition of -7.6%. `O=c1cc(CSc2ccc(Cl)cc2)nc(N2CCOCC2)[nH]1` showed an inhibition of -13.7%. With `O=C(Nc1nsc(-c2ccccc2)n1)c1ccncc1` the inhibition was -6.7%. `CC1CCN(c2oc(-c3ccccc3F)nc2C#N)CC1` gave an inhibition of 13.1%. Work on `COc1cc2c(cc1OC)C(c1ccc(C)o1)CC(=O)N2` (centres undefined) yielded an inhibition of 30.2%. For `CCOc1cc(CN2CCN(C(=O)CC(C)C)CC2)ccc1OC`, the inhibition was -2.9%. For `O=C(COc1ccc(S(=O)(=O)NCCc2ccccc2)cc1)N1CCCC1`, the inhibition was -0.2%. Compound `Cc1noc(C)c1S(=O)(=O)N(CC(=O)Nc1ccc2c(c1)OCCO2)c1ccc(C(C)C)cc1` has an inhibition of 2%. For `Nc1nonc1-c1nc2ccccc2n1Cc1ccc(F)cc1`, the inhibition was 48% (active). Work on `Clc1ccc(C=NC23CN4CN(CN(C4)C2)C3)cc1` yielded an inhibition of -6.9%. In the case of `CC12CN(Cc3ccccc3)CC(C)(CN(Cc3ccccc3)C1)C2=NO`, the inhibition is reported as 50.1% (active). `Cc1ccc(NC(=O)Cn2nc(C)c3ccccc3c2=O)c(C)c1` gave an inhibition of 2.8%. In the case of `COc1ccc(C(C(O)C(=O)c2c[nH]c3ccccc23)N2CCN(c3ccccc3)CC2)cc1` (centres undefined), the inhibition is reported as 43.9% (active). Work on `c1ccc(-n2ncc3c2ncn2c(C4CCCCC4)nnc32)cc1` yielded an inhibition of -3.1%. Compound `COCCNC(=O)Cn1cc2c(n1)CCCCC2` has an inhibition of -1.6%. With `O=S(=O)(NCc1ccccc1Cl)c1cnc[nH]1` the inhibition was -4.7%. `O=C(C1CC1)N1CCN=C1SCc1ccc(Cl)cc1` gave an inhibition of 13%. `CCC1C(C#N)=C(SC)NC2=C1C(=O)CC(C)(C)C2` (centres undefined) was tested, and the inhibition was 0.2%. Work on `COc1ccccc1C(=O)Oc1ccc(N2C(=O)CCC2=O)cc1` yielded an inhibition of -3.5%. `CCOC(=O)CSc1nc2c(c(=O)n(C)c(=O)n2C)n1Cc1ccccc1F` gave an inhibition of -3.1%. `Cc1c(C(=O)NCCN2CCOCC2)sc2nc(-c3ccc(F)cc3)cn12` showed an inhibition of -8%. Compound `O=C(Nc1nnc(-c2ccc(Cl)cc2)o1)c1ccccc1Br` has an inhibition of 8.9%. `O=C(CSc1nnc2ccccn12)c1ccccc1` gave an inhibition of 3.3%. `CN1CCN(CC(=O)C23CC4CC(CC(C4)C2)C3)CC1` showed an inhibition of 4.4%. `Cc1noc(C)c1S(=O)(=O)N1CCCC(C(=O)Nc2nccs2)C1` (centres undefined) was tested, and the inhibition was -3.8%. Compound `CCC(C)NC(=O)N[C@@H](CCSC)C(=O)O` (some centres undefined) has an inhibition of -11.6%. For `Cc1cc2c(=O)n(C)c(SCC(=O)c3cc4ccccc4o3)nc2s1`, the inhibition was -6.7%. Compound `COc1ccccc1N1CCN(Cc2nnnn2CCc2ccccc2)CC1` has an inhibition of 5.1%. `Cc1ccc(C2(c3ccc(C)cc3)NC(=O)N(Cc3c(C)noc3C)C2=O)cc1` gave an inhibition of 1.9%. `COc1cc2[nH]c(=S)n(CCN3CCCCC3C)c(=O)c2cc1OC` (centres undefined) showed an inhibition of 2.5%. Work on `CCn1c2c(c3ccc(OC)cc31)CCCC2=O` yielded an inhibition of -8.1%. Work on `Cc1ccc(CNC(=O)CCCNC(=O)c2ccc(Cl)cc2)n1C` yielded an inhibition of -4.8%. `CCn1nnc(NC(=O)c2cc(Cl)c(OC)c(Cl)c2)n1` gave an inhibition of -4.7%. With `CCOc1cc(C(=O)N2CCc3cc(OC)c(OC)cc3C2)ccc1OC(F)F` the inhibition was 60.5% (active). For `C/C(CC(O)(/C=N/O)c1ccccc1)=N\O` (centres undefined), the inhibition was 7.7%. With `CCOC(=O)c1ccc(N2C(=O)CC(N3CC(C)OC(C)C3)C2=O)cc1` (centres undefined) the inhibition was 14%. For `CN1CCN(S(=O)(=O)c2ccc(NC(=O)C3CCCO3)cc2)CC1` (centres undefined), the inhibition was -0.1%. `O=S(=O)(Nc1ccccc1N1CCOCC1)c1ccc(Cl)s1` showed an inhibition of 4.3%. In the case of `COc1ccccc1N1CCN(C(=O)CN(Cc2ccc(Cl)cc2)S(C)(=O)=O)CC1`, the inhibition is reported as 17.7%. Compound `O=C(c1cc(-c2cccc(O)c2)on1)N1CCc2ccccc2C1` has an inhibition of -4.3%. `O=C(Nc1ccc(-c2nnc(-c3ccccc3)o2)cc1)C1CCCO1` (centres undefined) gave an inhibition of 9.7%. Work on `Cc1ccc(C)c(NC(=O)C2CC(=O)N(C(C)C)C2)c1` (centres undefined) yielded an inhibition of -1.5%. Work on `O=C(Nc1ccc(-c2nnc(-c3ccccc3)o2)cc1)c1ccc(Br)o1` yielded an inhibition of -16.4%. For `O=C(CC(NS(=O)(=O)c1ccc(Cl)cc1)c1ccco1)NC1CCCC1` (centres undefined), the inhibition was 7.3%. Compound `O=C(/C(=N\O)n1cncn1)c1ccc(Br)cc1Br` has an inhibition of -1.8%. For `O=C(Nn1cc(C(=O)N2CCN(c3ccccc3F)CC2)c2ccccc2c1=O)c1cnccn1`, the inhibition was 0.3%. `CCN(Cc1ccccc1)C(=O)CSc1nc(C)cc2c1C(=O)OC2` was tested, and the inhibition was -9%. Compound `O=C(CSCc1cccs1)N1CCCC1` has an inhibition of -5.9%. For `O=C(NCCN1CCOCC1)c1ccc2c(c1)ncn2C1CCCC1`, the inhibition was -8%. In the case of `c1csc(CN2CCN(Cc3cccs3)C2c2cccs2)c1`, the inhibition is reported as 78.7% (active). In the case of `CC(C)Cc1cc(C(=O)Nc2cc(Br)ccc2O)no1`, the inhibition is reported as 17.4%. In the case of `COC(=O)c1ccc(NC(=O)CSc2nnc(Cc3cccn3C)n2-c2ccc(F)cc2)cc1`, the inhibition is reported as 3.3%. `O=S(=O)(Nc1nccs1)c1ccc2c(c1)OCCO2` showed an inhibition of -0.3%. With `CCCOc1ccccc1C1CC(=O)Nc2cc3c(cc21)OCO3` (centres undefined) the inhibition was 54.2% (active). In the case of `COc1ccc(NC(C)=O)cc1NC(=O)CN1CCN(c2ccccn2)CC1`, the inhibition is reported as -0.2%. `COc1ccc2[nH]c3c(=O)n(Cc4ccco4)cnc3c2c1` was tested, and the inhibition was 6%. `CN1C(=O)c2ccccc2C(C(=O)NCCCN2CCCC2)C1c1c[nH]c2ccccc12` (centres undefined) was tested, and the inhibition was -6.4%. `Cc1ccc(S(=O)(=O)N2CCOCC2)cc1C(=O)NCc1ccc(F)cc1` was tested, and the inhibition was 3.3%. `COc1cc(C2C(C(=O)c3ccc(C)o3)=C(O)C(=O)N2CCc2ccccc2)ccc1O` (centres undefined) gave an inhibition of -1.1%. `COc1ccc(-c2cc(C(F)(F)F)nc(S(C)(=O)=O)n2)cc1OC` was tested, and the inhibition was 78.1% (active). Work on `CCN1CCN(Cc2nc3c(c(=O)n(C)c(=O)n3C)n2CC(=O)c2ccccc2)CC1` yielded an inhibition of 4.5%. `Cc1ccc(-n2nc3c(c2NC(=O)c2ccc4c(c2)OCO4)CSC3)c(C)c1` was tested, and the inhibition was 9%. In the case of `CCCC(=O)Nc1ccc(Cl)c(NC(=O)c2ccc(Br)o2)c1`, the inhibition is reported as -5.8%. In the case of `CCn1c(SCC(=O)Nc2nccs2)nnc1-c1ccncc1`, the inhibition is reported as -5%. With `O=C(CN1CCOc2ccccc21)N1CCC(Cc2ccccc2)CC1` the inhibition was 4.5%. Compound `S=C1SCN(CCN2CCOCC2)CN1Cc1ccccc1` has an inhibition of -2.1%. Work on `COC(=O)N1CN(C(=O)OC)CN(C(=O)OC)C1` yielded an inhibition of -7%. `O=C1c2cccnc2C(=O)N1Cc1cccs1` was tested, and the inhibition was -0.8%. `CCOc1cc(-c2noc(CCC(=O)N3CCOCC3)n2)ccc1OC` gave an inhibition of -10.7%. `COc1ccc(C(CNC(=O)c2cccnc2SC)N2CCOCC2)cc1` (centres undefined) showed an inhibition of 5.3%. In the case of `Cc1ccnc(SCCn2c(Br)nc3c2c(=O)[nH]c(=O)n3C)n1`, the inhibition is reported as -4.8%. With `CCCCOc1ccc(C(C)(O)CCN2CCOCC2)cc1` (centres undefined) the inhibition was 8.9%. In the case of `COc1ccc(CCN2C(=O)c3[nH]nc(-c4ccccc4O)c3C2c2ccc(C)cc2)cc1OC` (centres undefined), the inhibition is reported as 54.6% (active). For `CCOC(=O)Cn1c2c(c(-c3ccccc3OC)cc1=O)CCCC2`, the inhibition was 17.8%. Compound `CCc1nnc(NC(=O)c2nc3nccc(C)n3n2)s1` has an inhibition of -1.7%. In the case of `N#Cc1ccc(COC(=O)Cn2nnc(-c3ccccc3)n2)cc1`, the inhibition is reported as 7.6%. In the case of `COc1ccc(C(=O)N2CCC(C(=O)Nc3cccc(C)c3)CC2)cc1OC`, the inhibition is reported as -2.1%. With `COc1ccc(-c2nnco2)cc1OC` the inhibition was 2%. `CC(C)c1ccc(-c2nn[nH]n2)cc1` was tested, and the inhibition was -0.6%. Work on `COc1ccccc1-n1cnc2cc(NS(=O)(=O)c3ccccc3)ccc21` yielded an inhibition of 26.7%. In the case of `O=C(NC1=NCCS1)c1ccc(Cl)s1`, the inhibition is reported as 10.2%. `Cc1cc(C)n(-c2ccc(Cl)c(C(=O)O)n2)n1` was tested, and the inhibition was -12.6%. In the case of `CC(=O)c1sc2nc(SCC(=O)N3CCCCC3)[nH]c(=O)c2c1C`, the inhibition is reported as -6.6%. In the case of `Cc1ccc(N2C(=O)c3ccccc3C2(O)c2ncc[nH]2)cc1` (centres undefined), the inhibition is reported as 3.5%. `CC(C)COC(=O)c1ccc(NC(=O)C2C3C=CC(C3)C2C(=O)O)cc1` (centres undefined) showed an inhibition of 4.8%. Work on `COc1ccc(C2OC(=O)CC2C(=O)NC(C)C)cc1` (centres undefined) yielded an inhibition of -3.4%. Work on `CSc1cccc(NC(=O)CSc2ccccc2)c1` yielded an inhibition of -10.6%. For `COc1ccc(CCN(C)C(=O)C2CCCN(Cc3ccc(OC)c(OC)c3)C2)cc1OC` (centres undefined), the inhibition was 14.7%. In the case of `CSCC[C@H](NC(=O)NCc1cccs1)C(=O)O`, the inhibition is reported as 4.7%. `O=C(CN1CCOCC1)Nc1c(-c2ccccc2)c2cc(Br)ccc2[nH]c1=O` showed an inhibition of -10.8%. `O=C(CN1CCOCC1)Nc1c2c(nc3c1CCC3)CCC2` gave an inhibition of 2.1%. For `CCN(CC)S(=O)(=O)c1cccc(C(=O)Nc2ccccc2)c1`, the inhibition was 16.2%. With `c1ccc(-c2cn3cccnc3n2)cc1` the inhibition was -0.3%. `CCOC(=O)CN1CC23C=CC(O2)C(C(=O)Nc2ccc(F)cc2)C3C1=O` (centres undefined) was tested, and the inhibition was -5.1%.
